High-throughput results as filed in PubChem.
Shown are actives, neighbours in structure and some others; about 19% of the full set was active somewhere.
HT1080 IDH1KD tx – kills HT-1080 cells with IDH1 knockdown. HT-1080 IDH1 knockdown viability, ATP luminescence, 48 h. Potency, µM (doses to about 46.1 µM), for inactives: at the top dose activity, negative = toxicity, hits mostly cytotoxic. hit rate 2% among 360,000. AID 686971;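 note: potency is the fitted concentration of half-maximal effect; 0% = DMSO wells and -100% = cell-free medium wells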
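In this qHTS, HT-1080 cells depleted of IDH1 are exposed for 48 h at 37 °C to compound titrations. Toxicity is scored from CellTiter-Glo luminescence, with DMSO as full viability and medium alone as none.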
DT40 TDP1 no CPT – qHTS for Inhibitors of human tyrosyl-DNA phosphodiesterase 1 (TDP1): qHTS in cells in absence of CPT; hit rate 15% among 420,000; Potency, µM (highest dose often 46.2 µM), without a hit: at the highest dose activity change, negative = growth inhibition, most hits filed as inhibitors; DT40 Tdp1-/- hTDP1 cells, no CPT, ATP luminescence, 48 h; note: potency is the fitted concentration of half-maximal effect; nearly all actives have a fitted effect of over 55% in size
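Readout: luminescence from CellTiter-Glo after 30 min in the dark at RT. Cells: DT40 Tdp1-/- with stable hTDP1, 400/well. Exposure: compounds alone, ≥48 hr, 37 °C.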
DT40 TDP1 CPT – DT40-hTDP1 cell growth loss with CPT | hit rate 12% among 420,000 | Potency, µM (highest dose often 46.2 µM), inactives show at the top dose activity change, negative = growth inhibition, actives largely listed as inhibitors | chicken DT40 Tdp1-/-;hTDP1 cells + 20 nM CPT, ATP luminescence, 48 h | AID 686979; note: potency is the fitted concentration of half-maximal effect; nearly all actives have a fitted effect of over 55% in size
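Chicken DT40 Tdp1-/- cells stably complemented with human TDP1 were seeded at 400 cells/well in medium containing 20 nM camptothecin, exposed to pin-transferred compounds, and grown at 37 °C for at least 48 hr. Viability was read as ATP luminescence.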
IL1B secr inh – inhibitors of inflammasome signaling (IL-1 beta secretion). activity change, % at 57.5 µM. hit rate 4.7% among 360,000. THP-1 LPS/ATP IL-1B secretion, AlphaLISA, 16 h; active compounds read low. AID 743279; in the data active = activity change below about -50%; inconclusive = mostly about -30% to -49%
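THP-1 cells pretreated 1 hr with compounds (up to 57.5 uM final), then stimulated with LPS (250 ng/mL final) plus ATP (1.25 mM final); secreted IL-1B measured by AlphaLISA after 16 hr, decreased signal indicating inhibition.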
HT1080-NT tox – kills 2HG-producing HT-1080-NT fibrosarcoma cells; HT-1080-NT fibrosarcoma viability, CellTiter-Glo ATP luminescence, 48 h; Potency, µM (top dose mostly 46.1 µM), inactives show at the highest dose activity, negative = less viability, usual class: cytotoxic; hit rate 1.6% among 360,000; AID 686970;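 note: NT is the 2HG producing partner of a matched IDH1 knockdown line; potency is the fitted concentration of half-maximal effect; 0% = DMSO-treated cells and -100% = media-only wells without cells; nearly all actives have a fitted effect of over 55% in size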
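HT-1080-NT fibrosarcoma cells (2HG-overproducing), 750 cells/well in RPMI with 5% FBS, dosed after 2 h and incubated 48 h at 37C. CellTiter-Glo luminescence normalized to DMSO and no-cell wells; concentration-response curves fitted and classed.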
* hit, by the source's call. Unless noted, calls come from the whole dose curve; as a rule, active = well fitted curve in the direction sought with a large enough effect; inconclusive = small, poorly fitted or top-dose-only effect, or another doubt; inactive = no such curve, though single readings can be large; an effect the other way counts as inactive or inconclusive. Unless noted, % is set by controls: 0 for no effect and ±100 for the full control effect.

`COc1ccc(-c2nnc3c4ccccc4c(C)nn23)cc1S(=O)(=O)N1CCN(CCO)CC1` gave HT1080 IDH1KD tx 8.9µM*, DT40 TDP1 no CPT inconclusive, DT40 TDP1 CPT inconclusive, IL1B secr inh -6 and HT1080-NT tox inconclusive.
Screening Cc1ccc(NC(=O)N2CCN(c3ccc(Cl)c(Cl)c3)CC2)cc1 returned DT40 TDP1 no CPT 3.3µM* and DT40 TDP1 CPT inconclusive.
`Cc1ccc(CN(c2ccc(C(=O)NCC3CCCO3)cc2)S(C)(=O)=O)cc1` (configuration not stated) gave HT1080 IDH1KD tx -1%, DT40 TDP1 no CPT 8%, DT40 TDP1 CPT -5%, IL1B secr inh 0 and HT1080-NT tox 5%.
O/N=C/c1cn(-c2ccccc2)nc1-c1ccc2c(c1)OCCO2 was read as HT1080 IDH1KD tx 0%, DT40 TDP1 no CPT -10%, DT40 TDP1 CPT -11%, IL1B secr inh -88* and HT1080-NT tox -14%.
`C#C[C@]1(O)CC[C@H]2[C@@H]3CCc4cc(OC)ccc4[C@H]3CC[C@@]21C` gave HT1080 IDH1KD tx -1%, DT40 TDP1 no CPT 21µM*, DT40 TDP1 CPT 0.24µM*, IL1B secr inh 8 and HT1080-NT tox 17%.
`Cc1ccc(NC(=O)c2ccc(NCCN)c([N+](=O)[O-])c2)cc1Cl` gave HT1080 IDH1KD tx -2%, DT40 TDP1 no CPT 21µM*, DT40 TDP1 CPT inconclusive, IL1B secr inh -16 and HT1080-NT tox 0%.
Screening CCN(CC)c1ccc(/C=N/NC(=O)c2c[nH]c3ccccc23)cc1 returned HT1080 IDH1KD tx -29%, DT40 TDP1 no CPT 23µM*, DT40 TDP1 CPT inconclusive, IL1B secr inh -27 and HT1080-NT tox inconclusive.
C[C@@H]1CN([C@@H](C)CO)C(=O)CCCn2nncc2CO[C@H]1CN(C)Cc1ccccc1C(F)(F)F was read as HT1080 IDH1KD tx 4%, DT40 TDP1 no CPT inconclusive, DT40 TDP1 CPT 18µM*, IL1B secr inh 12 and HT1080-NT tox 4%.
Screening Cc1cc(C)nc(N/N=C/C2=C(O)CC(c3ccc(F)cc3)CC2=O)n1 (configuration not stated) returned HT1080 IDH1KD tx inconclusive, DT40 TDP1 no CPT 9.2µM*, DT40 TDP1 CPT 23µM*, IL1B secr inh 252 and HT1080-NT tox -18%.
Screening Cc1cccc(NC(=O)c2ccc(CNS(=O)(=O)c3ccc4c(c3)C(C)(C)C(=O)N4C)cc2)c1 returned DT40 TDP1 no CPT 12µM* and DT40 TDP1 CPT 21µM*.
Screening CN(C)CCCN(Cc1cc2cc3c(cc2[nH]c1=O)OCO3)C(=S)Nc1ccccc1 returned HT1080 IDH1KD tx -4%, DT40 TDP1 no CPT -4%, DT40 TDP1 CPT 0%, IL1B secr inh -62* and HT1080-NT tox -6%.
For COc1ccc(CCc2ccc3ccccc3n2)cc1 the results were HT1080 IDH1KD tx -26%, DT40 TDP1 no CPT inconclusive, DT40 TDP1 CPT 6%, IL1B secr inh -2 and HT1080-NT tox 5%.
For O=C(Nc1ccc2c(c1)C(=O)N(c1ccccc1)C2=O)C1CCCO1 (configuration not stated) the results were HT1080 IDH1KD tx 2%, DT40 TDP1 no CPT 2%, DT40 TDP1 CPT -20%, IL1B secr inh -6 and HT1080-NT tox 4%.
`COc1cccc(C2CC(c3ccccc3Cl)n3nc(N)nc3N2)c1` (configuration not stated) gave HT1080 IDH1KD tx -29%, DT40 TDP1 no CPT -20%, DT40 TDP1 CPT inconclusive, IL1B secr inh -5 and HT1080-NT tox -1%.
`Cc1cc(C)c(NC(=O)CCCn2c(C)c3cnn(-c4ccccc4)c(=O)c3c2C)c(C)c1` gave DT40 TDP1 no CPT 23µM* and DT40 TDP1 CPT inconclusive.
